Source: PubChem BioAssay
HCMV antiviral – human cytomegalovirus inhibition; activity change, negative = inhibition, % at 57.5 µM; HFF cells, HCMV-luciferase reporter, 72 h; stronger effect = lower value; 410,000 compounds, 4.5% hits; AID 1259415; in the data active = activity change below about -60%; inconclusive = no clear call, values can overlap the other calls; inactive = above about -39%
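Two-dose cell screen: HFF monolayers treated with compounds and infected with luciferase-expressing HCMV at 1 PFU/cell, 72 h at 37C, then lysed for luciferase measurement.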
Marburg entry inh – inhibitors of Marburg virus binding or cell entry; Marburg virus pseudotyped entry inhibition, cell reporter; Potency, µM (top dose mostly 37.8 µM), without a hit: at the highest dose activity change, negative = inhibition, usual class: inhibitors; 300,000 compounds, 1.8% hits; calls by dose curve; tested in HEK293 cells; note: potency is the fitted concentration of half-maximal effect
VACV Venus inh – inhibitors of vaccinia virus (Venus reporter); Vaccinia virus Venus reporter expression, fluorescence; Potency, µM (titrated, usually from 36.5 µM), without a hit: at the highest dose activity change, negative = inhibition, actives largely listed as inhibitors; 330,000 compounds, 0.46% hits; calls by dose curve; tested in A549 cells; note: potency is the fitted concentration of half-maximal effect; nearly all actives have a fitted effect of over 30% in size
FMDV antiviral – foot and mouth disease virus antiviral activity | 410,000 compounds, 1.2% hits | Potency, µM (series often up to 57.9 µM), inactives show at the highest dose activity change, negative = inhibition, hits mostly inhibitors | FMDV antiviral cell-based qHTS; calls by dose curve; tested in HEK293T cells; note: read-out not given here; potency is the fitted concentration of half-maximal effect; nearly all actives have a fitted effect of over 45% in size
VACV mCherry inh – inhibitors of vaccinia virus infection (mCherry reporter signal) | Vaccinia virus mCherry reporter infection, fluorescence | Potency, µM (doses to about 36.5 µM), without a hit: at the highest dose activity change, negative = inhibition, actives largely listed as inhibitors | 310,000 compounds, 0.63% hits | AID 720579; calls by dose curve; tested in A549 cells; note: potency is the fitted concentration of half-maximal effect; nearly all actives have a fitted effect of over 35% in size
LASV entry inh – blocks Lassa virus binding to or entry into cells | Lassa virus pseudotype entry inhibition, cell reporter | Potency, µM (titrated, usually from 37.9 µM), for the others: at the highest dose activity change, negative = inhibition, hits mostly inhibitors | 300,000 compounds, 1.2% hits | AID 540256; calls by dose curve; tested in HEK293 cells; note: potency is the fitted concentration of half-maximal effect; nearly all actives have a fitted effect of over 50% in size
An asterisk follows results filed as active; [ ] = dose if it differs, or a comment. A selection: hits, their analogues and other compounds. The true share with any hit is near 6.5%. % is set by controls: 0 for no effect and ±100 for the full control effect.

What do the screens show for `Cc1ccc(S(=O)(=O)CCC(=O)c2cccc([N+](=O)[O-])c2)cc1`?
HCMV antiviral: -12; Marburg entry inh: inconclusive; VACV Venus inh: -22%; FMDV antiviral: 25µM*; VACV mCherry inh: -5%; LASV entry inh: inconclusive

Results for COc1ccc(-c2csc(NC(=O)c3ccccc3C(=O)O)n2)cc1 ?
HCMV antiviral: -3; VACV Venus inh: -14%; FMDV antiviral: 0%; VACV mCherry inh: inactive

How did O=C(Nc1ccc([N+](=O)[O-])cc1Cl)c1cccc([N+](=O)[O-])c1 do in these assays?
HCMV antiviral: 1; VACV Venus inh: -20%; FMDV antiviral: 5%; VACV mCherry inh: -6%

Results for C[C@H]1CN([C@@H](C)CO)C(=O)Cc2cc(NC(=O)CCC(F)(F)F)ccc2O[C@H]1CN(C)Cc1ccc(-c2ccccc2)cc1 ?
HCMV antiviral: 99; VACV Venus inh: inconclusive; FMDV antiviral: -25%; VACV mCherry inh: 11µM*

Results for O=C(Cn1cc(C(F)(F)F)ccc1=O)N/N=C/c1ccc(F)cc1 ?
HCMV antiviral: 0; Marburg entry inh: 7%[46.1 µM]; VACV Venus inh: -2%; FMDV antiviral: 13%; VACV mCherry inh: 2%; LASV entry inh: 1%

What do the screens show for `O=C(NCc1ccccn1)c1cc(-c2ccccc2)nc2ccccc12`?
HCMV antiviral: 54; Marburg entry inh: -25%; VACV Venus inh: 2%; FMDV antiviral: -17%; VACV mCherry inh: -15%; LASV entry inh: 15%

Results for Cc1ccc(C(c2nnnn2Cc2cccs2)N2CCN(Cc3ccc4c(c3)OCO4)CC2)cc1 (configuration not stated) ?
HCMV antiviral: 2; Marburg entry inh: inconclusive; VACV Venus inh: -29%; FMDV antiviral: 16%; VACV mCherry inh: -20%; LASV entry inh: 11µM*

How did O=C1CCC[C@H]2[C@@H](Cc3ccccc3)[C@@H](NS(=O)(=O)c3ccc(-c4ccccc4)cc3)CC[C@]23CCCN13 do in these assays?
HCMV antiviral: -33

Results for CCCN1CCN(CCCNC(=O)c2cc3c(=O)n(CC)c4ccccc4c3s2)CC1 ?
HCMV antiviral: inconclusive; Marburg entry inh: inconclusive; VACV Venus inh: -16%; FMDV antiviral: 0%; VACV mCherry inh: -18%; LASV entry inh: -22%[46.1 µM]

Results for COc1ccc(/C=C2\CN(Cc3ccccc3)C/C(=C\c3ccc(OC)c(O)c3)C2=O)cc1O ?
HCMV antiviral: -101*; Marburg entry inh: inconclusive; VACV Venus inh: inconclusive; FMDV antiviral: -12%; VACV mCherry inh: 7.9µM*; LASV entry inh: inconclusive

Results for COc1ccc(N(C)S(=O)(=O)c2cccc(C(=O)NC3CCCCCC3)c2)cc1 ?
HCMV antiviral: -7; Marburg entry inh: inconclusive; VACV Venus inh: -6%; FMDV antiviral: inconclusive; VACV mCherry inh: -28%; LASV entry inh: inconclusive

What do the screens show for `COc1cc(-c2noc(-c3ccc(NCc4ccco4)c([N+](=O)[O-])c3)n2)cc(OC)c1OC`?
HCMV antiviral: -1; Marburg entry inh: 17%[46.1 µM]; VACV Venus inh: -5%; FMDV antiviral: -20%; VACV mCherry inh: -10%; LASV entry inh: inconclusive

Results for COc1ccc2[nH]c3c(c2c1)CCN(C(=O)c1cccc(Cl)c1)C3c1ccc(F)cc1 (configuration not stated) ?
HCMV antiviral: -73*; Marburg entry inh: 1µM*; VACV Venus inh: 4%; FMDV antiviral: -15%; VACV mCherry inh: inconclusive; LASV entry inh: inconclusive

What do the screens show for `CCOC(=O)c1c(SC)n(-c2ccccc2)c(=S)n(-c2ccccc2)c1=O`?
HCMV antiviral: 1; Marburg entry inh: -24%[46.1 µM]; VACV Venus inh: -2%; FMDV antiviral: -14%; VACV mCherry inh: -3%; LASV entry inh: 2%[46.1 µM]

Results for CC1=CC(C)(C)N=C(Nc2nc(C)c3cc(C)cc(C)c3n2)N1 ?
HCMV antiviral: -97*; FMDV antiviral: inconclusive

What do the screens show for `O=C(Nc1nc(-c2cccs2)cs1)c1cccc(S(=O)(=O)N2CCCCCC2)c1`?
HCMV antiviral: 95; Marburg entry inh: inconclusive; VACV Venus inh: inconclusive; FMDV antiviral: 3%; VACV mCherry inh: inconclusive; LASV entry inh: -16%

How did CC1(C)C(=O)C=CC(=O)C(C)(C)C(=O)C=CC(=O)C(C)(C)C2=CC=C(O2)C(C)(C)C(=O)C=CC1=O do in these assays?
HCMV antiviral: -22; Marburg entry inh: inconclusive; VACV Venus inh: -2%; FMDV antiviral: 7.9µM*; VACV mCherry inh: -10%; LASV entry inh: -19%

Results for O=C1CC(c2ccc(F)cc2)Cc2nc(N3CCN(c4ccccc4)CC3)ncc21 (configuration not stated) ?
HCMV antiviral: -1; Marburg entry inh: 15%; VACV Venus inh: -15%; FMDV antiviral: inconclusive; LASV entry inh: -1%

How did COc1cc(/C=C2\C(=O)ON=C2c2ccccc2)cc(Br)c1O do in these assays?
HCMV antiviral: 16; Marburg entry inh: -2%[46.1 µM]; VACV Venus inh: 51%; FMDV antiviral: 10µM*; VACV mCherry inh: 4%; LASV entry inh: 0%[46.1 µM]

What do the screens show for `O=c1c2ccccc2[se]n1-c1ccccc1`?
HCMV antiviral: -67*; Marburg entry inh: 18µM*; VACV Venus inh: -9%; FMDV antiviral: 11%; VACV mCherry inh: -3%; LASV entry inh: 15µM*

What do the screens show for `O=C(Cn1ncc2c3ccccc3n(Cc3ccc(Cl)cc3)c2c1=O)NCCCN1CCCC1=O`?
HCMV antiviral: 1; FMDV antiviral: -15%

How did COc1ccccc1OCC(=O)Nc1nc2c(s1)CCCC2 do in these assays?
HCMV antiviral: -67*; FMDV antiviral: 20%

What do the screens show for `Cc1nn(C)c(C)c1CN(C)S(=O)(=O)c1ccc2ccccc2c1`?
HCMV antiviral: -82*; Marburg entry inh: inconclusive; VACV Venus inh: inconclusive; FMDV antiviral: -1%; VACV mCherry inh: inconclusive; LASV entry inh: inconclusive

What do the screens show for `C[C@H]1[C@@H](C(=O)N2CCCC2)CC(=NOCc2ccccc2)C(=NOCc2ccccc2)C[C@H]1c1ccccc1`?
Marburg entry inh: -29%[14.2 µM]; LASV entry inh: inconclusive

How did O=[N+]([O-])c1ccc(S(=O)(=O)NCc2nc3cccnc3n2Cc2ccccc2Cl)cc1 do in these assays?
HCMV antiviral: -30; VACV Venus inh: -14%; FMDV antiviral: 5%; VACV mCherry inh: -10%; LASV entry inh: -5%[46.1 µM]

Results for COc1ccc(-n2nc3c(N4CCCC(C(=O)NCCc5ccccc5C)C4)nnc(C)c3c2C)cc1 (configuration not stated) ?
HCMV antiviral: -87*; VACV Venus inh: -8%; FMDV antiviral: -7%; VACV mCherry inh: -27%; LASV entry inh: -17%[46.1 µM]

Results for Cc1ccc2cc(-c3noc(C(C)(C)C)n3)c(=O)[nH]c2c1 ?
HCMV antiviral: -15; Marburg entry inh: 19%; FMDV antiviral: 26%; LASV entry inh: 12%
